Our source for the growth values is PubChem BioAssay (NCI).

Values joined by “and” are separate entries in the source; they are usually repeats but may differ in a detail not shown here. Equal entries are not always repeated. This is part of a sample that, as a whole, favours compounds with a hit. Of some 83,000 tested, about 20% had one in any assay.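 Growth was measured after 48 h exposure to one concentration of compound in 96-well plates. Values under 10 count as active.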 Active and inactive are the calls of the source.

In this assay the test system is MDA-MB-468 breast. The experiment in a line: NCI-60 one-dose screen, 48 h (100 = growth as untreated, 0 = no growth, -100 = all killed). The following applies: 10 µM unless noted.
Take `C=C(C)[C@@H]1CC[C@]2(C(=O)N[C@@H](Cc3ccccc3)C(=O)OC)CC[C@]3(C)[C@H](CC[C@@H]4[C@@]5(C)CCC(=O)C(C)(C)[C@@H]5CC[C@]43C)[C@@H]12`: the growth was 84.2% (inactive). The value for `Cc1cc(C)c(S(=O)(=O)/N=c2/n(-c3ccccc3)nc3n2CCN3C2=NCCN2)c(C)c1` was 30% (inactive); that for `COc1cc(-n2cc(-c3cc(O)c(C/C=C(\C)CCC=C(C)C)c(O)c3)nn2)cc2c1O[C@]1(C)CC[C@@H](O)C(C)(C)[C@H]1C2` was -14.6% (active). Consider `CN1CCN(C(=S)S)CC1`, for which the growth was 119% (inactive). For the compound `CC(=O)c1cc2c(cc1F)C(C)(C)CCC2(C)C`, the growth is 101% (inactive). With `CC(C)Oc1ccc2cc(-c3nn(CC4CCNCC4)c4ncnc(N)c34)ccc2c1`, the growth is 84.8% (inactive) and -20% (active). For `CCCN1C=C/C(=C\C(=O)n2ccc3ccccc32)c2ccccc21`, the growth is 7.36% (active).

As to `Cc1ccccc1-n1nnc(C(=O)Nc2nc3ccc(F)cc3s2)c1C`, the growth was 32.8% (inactive). Consider `CN1CCOCCN(C)Cc2ccc3ccc(cc3c2)CN(C)CCOCCN(C)Cc2ccc3ccc(cc3c2)C1`, for which the growth is 52.9% (inactive). The figure for `CN([O-])c1nc(N(C)[O-])nc(N2CCOCC2)n1.CN([O-])c1nc(N(C)[OH2+])nc(N2CCOCC2)n1.[Fe+3]` is -52.3% [100 µM] (active); for `O=c1ccn(Cc2cn(-c3c4ccccc4nc4ccccc34)nn2)c(=O)[nH]1` it is -50.8% (active). `C(=C\c1nccc2c1[nH]c1ccccc12)/c1ccccc1`: the growth is -54% (active).

Take `Oc1ccccc1-c1nnc(Cn2c(Cc3cccc4ccccc34)nc3ccccc32)o1`: the growth was 105% (inactive). As to `Cc1[nH]c(C2CC(c3ccc(C(F)(F)F)c(F)c3)=NN2c2ccccc2)c(C)c1C(=O)NCC(F)(F)F` (stereo not given), the growth was 86.5% (inactive).

Consider `Cc1ccc(C(=O)c2ccc(CC(=O)N/N=C/c3ccc(O)cc3O)n2C)cc1`, for which the growth is 46.8% (inactive). As to `COc1cc(Nc2ncc(F)c(Nc3ccc4c(n3)NC(=O)C(C)(C)O4)n2)cc(OC)c1OC`, the growth was 27.7% (inactive). With `Cc1nc2sc(C(=O)Nc3cccc(Br)c3)c(N)c2cc1C(=O)c1ccc(C(F)(F)F)cc1`, the growth was 90.6% (inactive). With `OCCNc1nc(NCCO)nc(Nc2ccc(C3=NN(c4cc(Cl)cc(Cl)c4)C(c4ccccc4)C3)cc2)n1` (stereo not given), the growth was 73.5% (inactive). Turning to `Oc1c(Cl)cc(Cl)cc1Sc1cc(Cl)cc(Cl)c1O`, the growth is 84% (inactive) and -2.78% (active) and 67.9% (inactive).

With `CCCC(O)Cn1ncc(C(=O)OCC)c1NC(=O)NCc1ccccc1F` (stereo not given), the growth was 75.9% (inactive). The figure for `CCOC(=O)c1cc2cccc(OC)c2oc1=O` is 108% (inactive); for `CCN(CC)CCCCCCCCNc1c2ccc(Cl)cc2nc2ccc(OC)cc12` it is -93.2% (active); for `Cc1c(Cl)cccc1NC(=O)c1sc2nc3c(cc2c1N)COCC3` it is 17.7% (inactive). For `Cc1c2ccncc2c(C)c2c1c1ccccc1n2CCCCCC(=O)O`, the growth was 86.3% (inactive). The figure for `O=C1c2cc3c(cc2-c2c1c1ccc(F)cc1c(=O)n2C[C@H](O)[C@H](O)[C@H](O)CO)OCO3` is -39.9% (active); for `COc1ccc(-c2nc(SCCC(C)C)nc(N/N=C\c3cccc(Cl)c3)c2C#N)cc1` it is 95.9% (inactive); for `O=C(/C=C/C12c3ccccc3C(c3ccccc31)C1C(=O)N(c3ccccc3)C(=O)C12)c1ccccc1` (stereo not given) it is 1.31% (active). Consider `CCCCN(CCCC)CCC(C)(O)c1cc2ccccc2c2ccccc12` (stereo not given), for which the growth is 107% (inactive). As to `CCOC(=O)Nc1ccc(-c2nc(-c3cccc(OC)c3)c(-c3ccnc(Br)c3)[nH]2)cc1`, the growth was 25.9% (inactive). Regarding `COc1ccc(-c2cc(-c3cc(OC)c(OC)c(OC)c3)c(C#N)c(N3CCOCC3)n2)cc1O`, the growth is 76.7% (inactive).

For the compound `OCCOCCN(Cc1ccccn1)Cc1cc(I)cc(I)c1O`, the growth was 88% (inactive). Take `COc1c(O)cc2oc3cc(O[C@@H]4OC(C)[C@@H](O)[C@H](O)C4O)c(CC=C(C)C)c(O)c3c(=O)c2c1CC=C(C)C` (stereo not given in full): the growth was 82.5% (inactive). As for `C=C1C(=O)O[C@H]2[C@H]1CC/C(COC(=O)NCCc1ccc(OC)c(OC)c1)=C\CC[C@@]1(C)O[C@@H]21`, the growth was 16.9% (inactive). The value for `COc1cc(-c2ccc3ncnc(NCc4ccccc4)c3c2)cnc1OC` was 15.8% (inactive).

As to `CSc1nc2sc3c(c2c(=O)n1-c1ccc([N+](=O)[O-])cc1)CCCCC3`, the growth is 83% (inactive).
